Laboratory results: ChEMBL document CHEMBL3988442, “University of Dundee, Small-Polar-MMV Screening Library” (2021)
Screen size: about 69,000 compounds; about 1,000 (1.4%) showed an effect of 50% or more. Only a selection was taken, and strong results are over-represented in it overall.

System: Leishmania donovani
Assay: Leishmania intramacrophage assay
Format: functional, organism-based
Parameters: scale not given: in the data most compounds retested in dose-response had high values

CCS(=O)(=O)CC(=O)N1CCCC(c2noc(C(C)C)n2)C1 (stereo not given)
Percent Effect (30.3 µM, […]): 10.94%

CCOCCN1CCN(CC(O)c2ccc(C)c(C)c2)CC1 (stereo not given)
Percent Effect (30.3 µM, […]): 32.27%

Cc1nn(C)c(C)c1C1CCCN1C(=O)c1ccc2nnc(C)n2c1 (stereo not given)
Percent Effect (30 µM): 22.91%

CCC(CO)N(Cc1ccco1)C(=O)c1ccccc1SC (stereo not given)
Percent Effect (30.3 µM, […]): 54.97%

CCC(CO)N(Cc1ccco1)C(=O)c1cccc(C)c1O (stereo not given)
Percent Effect (30.3 µM, […]): 10.11%

CCC(CO)N(Cc1ccco1)C(=O)c1ccccc1NC (stereo not given)
Percent Effect (30.3 µM, […]): 33.8%

COc1ccc(C(C)CCNC2CCN(c3ccccn3)CC2)cc1 (stereo not given)
Percent Effect (30.3 µM, […]): 60.53%

CC(C)COCCNC1CCN(c2ccccn2)CC1
Percent Effect (30.3 µM, […]): 16.23%

c1ccc(N2CCC(NCCc3ccc(-n4cccn4)cc3)CC2)nc1
Percent Effect (30.3 µM, […]): 62.72%

CC(CNC1CCN(c2ccccn2)CC1)Oc1ccc(F)cc1 (stereo not given)
Percent Effect (30.3 µM, […]): 19.84%

c1cnn(-c2ccc(CCNC3CCN(C4CC4)C3)cc2)c1 (stereo not given)
Percent Effect (30.3 µM, […]): -4.355%

FC(F)CN1CCC(NCCc2ccc(-n3cccn3)cc2)CC1
Percent Effect (30.3 µM, […]): 23.28%

O=C(O)C(F)(F)F.O=C(c1n[nH]c2c1CCN(Cc1nccs1)C2)N1CCCC1
Percent Effect (30 µM, 30.03 µM): 10.02%

COc1cccc(-n2cc(CN(C)Cc3ccnc(C(C)C)n3)cn2)c1
Percent Effect (30.3 µM, […]): 11.44%

CCOCC1CN(C(=O)Cc2ccccn2)Cc2cn(C)nc21 (stereo not given)
Percent Effect (30.3 µM, […]): 5.026%

O=C(c1ccco1)N1CCOCC2(C1)CN(c1ccoc1)C(=O)CO2 (stereo not given)
Percent Effect (30.3 µM, […]): 15.48%

CCn1cnnc1CCNC(=O)C1COc2ccc(OC)cc2C1 (stereo not given)
Percent Effect (30.3 µM, […]): 15.43%

COc1nn(C)c2c1CCCN(C(=O)c1cccc(C)n1)C2.O=C(O)C(F)(F)F
Percent Effect (30.3 µM, […]): 4.327%

COc1nn(C)c2c1CCCN(C(=O)c1ccc3ccccc3n1)C2.O=C(O)C(F)(F)F
Percent Effect (30.3 µM, […]): -11.56%

COc1nn(C)c2c1CCCN(C(=O)c1cccc3cccnc13)C2.O=C(O)C(F)(F)F
Percent Effect (30.3 µM, […]): 75.35%

COCCNC(=O)CN1CC=C(n2c(C)nc(=O)c3ccccc32)CC1
Percent Effect (30.3 µM, […]): 40.79%

Cc1nnc2n1CCN(CC(=O)NC(C)c1cccc3ccccc13)C2 (stereo not given)
Percent Effect (30.3 µM, […]): -27.74%

Cc1nc(=O)c2ccccc2n1C1=CCN(CC(=O)N2CCCC2)CC1
Percent Effect (30.3 µM, […]): 66.01%

Cc1nc2ccccc2c(=O)n1CCC(=O)N1CCCCCC1
Percent Effect (30 µM): 21.32%

Cc1nc2ccccc2c(=O)n1CCC(=O)N1CCCC1
Percent Effect (30 µM): 19.05%

Cc1nc(=O)c2ccccc2n1C1=CCN(CC(=O)NC(C)C)CC1
Percent Effect (30.3 µM, […]): 64.5%

CSCCNC(=O)c1ccc(OC2CCN(CC(C)(C)C)CC2)c(Cl)c1
Percent Effect (30 µM, 30.03 µM): 17.7%

COCc1n[nH]c2c1CN(Cc1ccccn1)C2.O=C(O)C(F)(F)F
Percent Effect (30.3 µM, […]): 2.635%

Cc1nc(CN2CC[C@H]3[C@@H]2CCC(=O)N3c2cnn(C)c2)cs1.O=C(O)C(F)(F)F
Percent Effect (30.3 µM, […]): 2.736%

CC(C)(C)C(=O)N1CCN(C(=O)Nc2cnn(CC(F)F)c2)CC1
Percent Effect (30.3 µM, […]): 4.989%

O=C(c1cccnc1)N1CCCC(c2ncncc2-c2ccncc2)C1 (stereo not given)
Percent Effect (30.3 µM, […]): 1.341%

CCO[C@@H]1CCN(C(=O)N(C)C)[C@@H]1Cc1cnn(C)c1
Percent Effect (30.3 µM, […]): 27.5%

COCCO[C@H]1CCN(C(=O)c2ccc[nH]2)[C@H]1Cc1ccncc1
Percent Effect (30 µM, 30.03 µM): 17.48%

COCCO[C@H]1CCN(C(=O)c2ccsc2)[C@H]1Cc1ccncc1
Percent Effect (30.3 µM, […]): 26.31%

CCO[C@@H]1CCN(C(=O)c2cnc(C)cn2)[C@@H]1Cc1cnn(C)c1
Percent Effect (30.3 µM, […]): 53.66%

CCO[C@@H]1CCN(C(=O)c2cscn2)[C@@H]1Cc1cnn(C)c1
Percent Effect (30 µM, 30.03 µM): -2.934%

COCCO[C@H]1CCN(C(=O)c2cnccn2)[C@H]1Cc1ccncc1
Percent Effect (30.3 µM, […]): 54.37%

CN(C)S(=O)(=O)N1CC[C@]2(C[C@@H](Oc3cccnc3)CO2)C1.O=C(O)C(F)(F)F
Percent Effect (30.3 µM, […]): 7.751%

Cc1ccc(N2CCCc3sc(C(=O)NCc4ccc(C)o4)nc32)nn1
Percent Effect (30.3 µM, […]): 18.34%

COCCNCC1(O)CCCN(Cc2ccc(F)c(F)c2)C1=O (stereo not given)
Percent Effect (30.3 µM, […]): 36.88%

C=C(C)CNCC1(O)CCCN(Cc2ccc(F)c(F)c2)C1=O (stereo not given)
Percent Effect (30.3 µM, […]): 36.85%

O=C1OCCN1CCNCC1(O)CCCN(CCC2CCCCC2)C1=O (stereo not given)
Percent Effect (30.3 µM, […]): 27.13%

O=C1N(CCc2ccccc2)CCCC1(O)CNCc1ccc(F)cc1 (stereo not given)
Percent Effect (30.3 µM, […]): 14.91%

O=C1N(Cc2ccc(F)c(F)c2)CCCC1(O)CNCC1CCCCC1 (stereo not given)
Percent Effect (30.3 µM, […]): 62.26%

O=C1N(CCCc2ccccc2)CCCC1(O)CNCc1ccccc1 (stereo not given)
Percent Effect (30 µM, 30.03 µM): 54.86%

O=C1N(CCCc2ccccc2)CCCC1(O)CNCC1CCCCC1 (stereo not given)
Percent Effect (30.3 µM, […]): 36.42%

O=C1NCCN1CCNCC1(O)CCCN(CCC2CCCCC2)C1=O (stereo not given)
Percent Effect (30.3 µM, […]): 17.71%

O=C1N(CCC2CCCCC2)CCCC1(O)CNCCc1ccccc1 (stereo not given)
Percent Effect (30.3 µM, […]): 74.42%

Cc1nsc(N2CCc3sccc3C2)n1
Percent Effect (30.3 µM, […]): 14.81%

Cc1cnn(CCCNC(=O)N2CCCCC(N3CCCC3)C2)c1 (stereo not given)
Percent Effect (30 µM, 30.03 µM): 26.48%

Clc1cccc(OCCCN2CCOC(Cn3cncn3)C2)c1 (stereo not given)
Percent Effect (30 µM): 18.78%

CCCn1cc(CN2CCCC2c2nccc(CN(C)C)n2)cn1 (stereo not given)
Percent Effect (30.3 µM, […]): -4.658%

O=C(c1cc(C2CCCCN2C(=O)C2CCC2)n[nH]1)N1CCOCC1 (stereo not given)
Percent Effect (30.3 µM, […]): -8.909%

CCc1cnccc1C(=O)Nc1ccc(C(N)=O)nc1
Percent Effect (30.3 µM, […]): -9.48%

NC(=O)c1ccc(NC(=O)c2ccncc2F)cn1
Percent Effect (30.3 µM, […]): 52.29%

NC(=O)c1ccc(NC(=O)c2ccncc2Cl)cn1
Percent Effect (30.3 µM, […]): 4.641%

COCC(=O)N1CCCCC1c1nc(C)c2c(n1)N(C1CC1)C(=O)CC2 (stereo not given)
Percent Effect (30.3 µM, […]): 6.342%

c1csc(-c2cc(CN3CCN(c4nccs4)CC3)no2)c1
Percent Effect (30.3 µM, […]): 21.99%

Cc1cc(=O)[nH]cc1C(=O)N1CCN(C)c2ccccc2C1
Percent Effect (30.3 µM, […]): 57.95%

Cc1cc(=O)c(C(=O)N2CCN(C)c3ccccc3C2)c[nH]1
Percent Effect (30.3 µM, […]): -29.42%

Cc1cc(=O)[nH]cc1C(=O)N1Cc2ccccc2N(C)CC1C (stereo not given)
Percent Effect (30.3 µM, […]): -24.09%

COCc1nnc(NC(=O)CN2C(=O)c3ccccc3NC2C(C)C)s1 (stereo not given)
Percent Effect (30.3 µM, […]): 33.02%

NC(=O)CCCNC(=O)Cc1cccc(I)c1
Percent Effect (30.3 µM, […]): 7.14%

O=C(NC1CC1)NC(c1ccc(F)cc1)C1CC1 (stereo not given)
Percent Effect (30.3 µM, […]): 4.479%

N#Cc1cccc(N2CCCC3(CN(C(=O)c4ccc[nH]4)CCO3)C2)c1 (stereo not given)
Percent Effect (30.3 µM, […]): 1.97%
